Measurements taken from the supplement of paper PMC10127200.
Where a name gives a salt, the structure may show the parent alone.

system: DU145; assay: Euclidean distance of Cell Painting phenotypic profile (signed KS, 77 features) to DMSO centroid (dimensionless distance); 5 or 10 uM (library dependent); higher = stronger phenotypic change vs DMSO (phenoactivity); settings: 48 h
Method in brief: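 Harmony extracted 77 features from 20X confocal images (9 fields/well) of stained cells, scoring each as a signed Kolmogorov-Smirnov statistic against same-plate vehicle wells. The cells, five cancer lines and a healthy fibroblast line, had received library compounds for 48 h at 10 or 5 uM depending on library, with 0.1% DMSO final. Phenoactivity is the Euclidean distance from each plate-position-corrected, correlation-weighted, top-dose replicate-averaged profile to the median vehicle profile.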

Row | Compound | Euclidean distance
1 | CCCC(=O)OCOC(=O)C1=C(C)NC(C)=C(C(=O)OC)C1c1cccc(Cl)c1Cl (stereo not given) [Clevidipine Butyrate] | 1.47
2 | COc1ccc(CNCc2cccc3ccccc23)cc1 | 0.984
3 | CC[C@H](c1ccc(O)cc1)[C@@H](CC)c1ccc(O)cc1 [Hexestrol] | 0.97
4 | CN[C@@H](C)C(=O)N[C@H](C(=O)N1CCC[C@H]1C(=O)Nc1snnc1-c1ccccc1)C1CCCCC1 | 0.883
5 | O=C(O[C@@H]1C[C@@H]2C[C@H]3C[C@H](C1)N2CC3=O)c1c[nH]c2ccccc12 [Dolasetron Mesylate] | 0.963
6 | CCC(C)n1ncn(-c2ccc(N3CCN(c4ccc(OCC5COC(Cn6cncn6)(c6ccc(Cl)cc6Cl)O5)cc4)CC3)cc2)c1=O (stereo not given) [Itraconazole] | 1.52
7 | Cc1ccc(NC(=O)c2ccc(CN3CCN(C)CC3)cc2)cc1Nc1nc(-c2cccnc2)cs1 [Masitinib (AB1010)] | 2.65
8 | Cn1cnc2c1c(=O)[nH]c(=O)n2C [Theobromine] | 0.727
9 | NC(=O)c1cn(Cc2c(F)cccc2F)nn1 [Rufinamide] | 0.931
10 | CN(C)C(=O)COC(=O)Cc1ccc(OC(=O)c2ccc(NC(=N)N)cc2)cc1 [Camostat Mesilate] | 1.08
11 | COc1ccc2cc3[n+](cc2c1OC)CCc1cc2c(cc1-3)OCO2 [Berberine Sulfate] | 1.4
12 | Cc1cnc(Nc2ccc(OCCN3CCCC3)cc2)nc1Nc1cccc(S(=O)(=O)NC(C)(C)C)c1 | 2.95
13 | COc1cc2nccc(Oc3ccc(NC(=O)NC4CC4)c(Cl)c3)c2cc1C(N)=O [Lenvatinib (E7080)] | 1.02
14 | CC(=O)N1C[C@H](O)C[C@H]1C(=O)O [Oxaceprol] | 0.785
15 | Cc1nc(C#Cc2ccnc(Cl)c2)c(C)n1-c1ccc(OC(F)(F)F)cc1 | 0.706
16 | CO/N=C(\C(=O)N[C@@H]1C(=O)N2C(C(=O)O)=C(CSc3nc(=O)c(O)nn3C)CS[C@H]12)c1csc(N)n1 [Ceftriaxone Sodium Trihydrate] | 1.23
17 | CO[C@@H]1[C@@H](O[C@@H]2O[C@H](C)[C@@H](O[C@H]3C[C@@](C)(O)[C@@H](OC(=O)CC(C)C)[C@H](C)O3)[C@H](N(C)C)[C@H]2O)[C@@H](CC=O)C[C@@H](C)[C@@H](O)/C=C/C=C/C[C@@H](C)OC(=O)C[C@H]1OC(C)=O [Josamycin] | 0.712
18 | OCCN1CCN(CCCN2c3ccccc3Sc3ccc(Cl)cc32)CC1 [Perphenazine] | 1.77
19 | CS(=O)(=O)c1cccc(C[C@H](NC(=O)c2c(Cl)cc3c(c2Cl)CCN(C(=O)c2ccc4ccoc4c2)C3)C(=O)O)c1 [Lifitegrast] | 1.53
20 | N#CC(=C(/N)Sc1ccccc1N)/C(C#N)=C(\N)Sc1ccccc1N | 0.907

Row | Compound | Euclidean distance
21 | CNCc1cc(-c2ccccc2F)n(S(=O)(=O)c2cccnc2)c1 [Vonoprazan Fumarate (TAK-438)] | 0.972
22 | CCN1CCN(Cc2ccc(Nc3ncc(F)c(-c4cc(F)c5nc(C)n(C(C)C)c5c4)n3)nc2)CC1 [Abemaciclib] | 3.65
23 | Nc1nc2[nH]cnc2c(=S)[nH]1 [Thioguanine] | 1.48
24 | CCC(=O)c1c(O)cc(O)cc1O [Flopropione] | 1.2
25 | C[C@]12CCC(=O)C=C1CC[C@@H]1[C@@H]2[C@@H](O)C[C@@]2(C)[C@H]1CC[C@]2(O)C(=O)CO [Hydrocortisone] | 2.09
26 | C[C@H](CS)C(=O)N1CCC[C@H]1C(=O)O [Captopril] | 0.669
27 | FCOC(C(F)(F)F)C(F)(F)F [Sevoflurane] | 0.847
28 | O=NN(CCCl)C(=O)NC1CCCCC1 [Lomustine] | 0.869
29 | CC(C)[C@H]1CC[C@H](C(=O)N[C@H](Cc2ccccc2)C(=O)O)CC1 [Nateglinide] | 1.17
30 | Cc1ccc(/C(=C\CN2CCCC2)c2cccc(/C=C/C(=O)O)n2)cc1 [Acrivastine] | 1.03
31 | COCCCN1CCC(NC(=O)c2cc(Cl)c(N)c3c2OCC3)CC1 [Prucalopride Succinate] | 1.04
32 | CN(C)Cc1c(C(=O)NCCOc2ccc(C(=O)NO)cc2)oc2ccccc12 | 3.96
33 | Oc1c(Br)cc(Br)c2cccnc12 [Broxyquinoline] | 1.01
34 | O=C(O)c1cc(=O)c2ccccc2o1 [Chromocarb] | 0.751
35 | O=C1N=C(O)NC1(c1ccccc1)c1ccccc1 [Phenytoin sodium] | 0.884
36 | Cc1c(Cn2c(C)nc3c(C(=O)O)cc(N4CCOCC4)cc32)cccc1C(F)(F)F | 1.28
37 | CCn1cc(C(=O)O)c(=O)c2cc(F)c(N3CCN(C)CC3)cc21 [Pefloxacin Mesylate Dihydrate] | 0.855
38 | CCC(=O)O[C@@H](O[P@](=O)(CCCCc1ccccc1)CC(=O)N1C[C@H](C2CCCCC2)C[C@H]1C(=O)O)C(C)C [Fosinopril Sodium] | 1.62
39 | CCCC(=O)Nc1ccc(OCC(O)CNC(C)C)c(C(C)=O)c1 (stereo not given) [Acebutolol HCl] | 1.23
40 | Cc1c(-c2ccc(O)cc2)n(Cc2ccc(OCCN3CCCCCC3)cc2)c2ccc(O)cc12 [Bazedoxifene HCl] | 3.42
